PubChem BioAssay
Records with an inconclusive call do not appear. The source made the active and inactive calls. Unless noted, the rule behind the calls is not given here.

Tests used:
[1] = GFP-Q80 aggregate reduction, neuronal-like cells, cell-based, NGF-treated PC12, GFPQ80 (AID 1614); conditions: PC12 NGF-treated GFP-polyQ80 inclusion reduction;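 note: lower means fewer inclusions and 0 means no inclusions at all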
[2] = compounds altering circadian rhythm period length – cell-based, LOPAC library, luminescence reporter (AID 2774); conditions: circadian reporter cells, at 7 µM, actives lie on both sides;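 note: values are relative to mean of DMSO wells on each plate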
[3] = system: Hepatitis C virus NS3 helicase; assay: blockers of NS3h binding to ssDNA – biochemical, fluorescence polarization, LOPAC1280 library, primary screen (AID 687035; in the data active = inhibition above about 37%); conditions: Purified HCV NS3 helicase, Cy5-dT15 ssDNA binding fluorescence polarization; stronger effect = higher value; concentration not given here
[4] = compounds altering Cy5-DNA-NS3h complex signal – biochemical, LOPAC1280, artefact control for HCV NS3 helicase inhibitor project (AID 687037); conditions: Cy5-DNA-NS3h complex fluorescence interference counterscreen
[5] = biological target: ATP-dependent translocase ABCB1 (Homo sapiens) (UniProt P08183); assay: P-glycoprotein substrate transport blockade – cell-based (AID 377; in the data active = fluorescence slope change above about 50%); conditions: MDR1-expressing cells, fluorescent substrate accumulation slope; stronger effect = higher value; concentration not given here
[6] = system: Neuropilin-2 / VEGF-C interaction (human); assay: small molecules blocking Neuropilin-2/VEGF-C interaction – biochemical, microplate binding format, z-score (AID 743281); conditions: microplate NRP2/VEGF-C binding assay; stronger effect = lower value
[7] = viability loss in pontine glioma line – cell-based, SU-DIPG-XIII, MIPE4.0, CellTiter-Glo, qHTS, dose response (AID 1347061; cut-off not given, nearly all actives have AC50 up to about 37 µM;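 note: cells exposed to compound for 48 hours before readout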); conditions: CellTiter-Glo ATP luminescence
[8] = viability loss in pontine glioma line – cell-based, JHH-DIPG-1, MIPE4.0, CellTiter-Glo, qHTS, dose response (AID 1347062; cut-off not given, nearly all actives have AC50 up to about 27 µM;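 for AC50: cells exposed to compound for two days before readout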); conditions: JHH-DIPG-1 viability, CellTiter-Glo ATP luminescence
[9] = viability loss in pontine glioma line – cell-based, SU-DIPG-IV, MIPE4.0, CellTiter-Glo, qHTS, dose response (AID 1347063; cut-off not given, nearly all actives have AC50 up to about 30 µM;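 note: compound exposure lasted 48 hours before the viability readout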); conditions: CellTiter-Glo ATP luminescence
[10] = growth inhibition of DIPG cells – cell-based, MIPE4.0 library, CellTiter-Glo luminescence, qHTS (AID 1347066; cut-off not given, nearly all actives have AC50 up to about 30 µM;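 note: cells exposed to compound for 48 hours before readout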); conditions: SU-DIPG-VI viability, CellTiter-Glo ATP luminescence
[11] = viability loss in pontine glioma line – cell-based, SU-DIPG-XVII, MIPE5.0, CellTiter-Glo, qHTS, dose response (AID 1347060; cut-off not given, nearly all actives have AC50 up to about 26 µM;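 note: cells exposed to compound for 48 hours before viability readout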); conditions: CellTiter-Glo ATP luminescence
[12] = viability loss in pontine glioma line – cell-based, SU-DIPG-XIII, MIPE5.0, CellTiter-Glo, qHTS, dose response (AID 1347064; cut-off not given, nearly all actives have AC50 up to about 23 µM;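 note: cells exposed to compound for 48 hours before the viability read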); conditions: CellTiter-Glo ATP luminescence
[13] = viability loss in pontine glioma line – cell-based, SU-DIPG-XXV, MIPE5.0, CellTiter-Glo, qHTS, dose response (AID 1347065; cut-off not given, nearly all actives have AC50 up to about 26 µM;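 note: cells exposed to compound for 48 hours before ATP readout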); conditions: CellTiter-Glo ATP luminescence
[14] = JHH-DIPG-1 glioma cell viability, MIPE5.0 library, CellTiter-Glo luminescence, qHTS (AID 1347067; cut-off not given, nearly all actives have AC50 up to about 26 µM;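 note: cells exposed to compound for 48 hours before readout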); conditions: JHH-DIPG-1 glioma viability, CellTiter-Glo ATP luminescence
[15] = growth inhibition of DIPG cells – cell-based, MIPE5.0 library, qHTS (AID 1347068; cut-off not given, nearly all actives have IC50 up to about 30 µM;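 note: cells exposed to compound for 48 hours before viability readout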); conditions: SU-DIPG-XXV viability

Sequence of ATP-dependent translocase ABCB1 (Homo sapiens) (P08183 whole entry, looked up): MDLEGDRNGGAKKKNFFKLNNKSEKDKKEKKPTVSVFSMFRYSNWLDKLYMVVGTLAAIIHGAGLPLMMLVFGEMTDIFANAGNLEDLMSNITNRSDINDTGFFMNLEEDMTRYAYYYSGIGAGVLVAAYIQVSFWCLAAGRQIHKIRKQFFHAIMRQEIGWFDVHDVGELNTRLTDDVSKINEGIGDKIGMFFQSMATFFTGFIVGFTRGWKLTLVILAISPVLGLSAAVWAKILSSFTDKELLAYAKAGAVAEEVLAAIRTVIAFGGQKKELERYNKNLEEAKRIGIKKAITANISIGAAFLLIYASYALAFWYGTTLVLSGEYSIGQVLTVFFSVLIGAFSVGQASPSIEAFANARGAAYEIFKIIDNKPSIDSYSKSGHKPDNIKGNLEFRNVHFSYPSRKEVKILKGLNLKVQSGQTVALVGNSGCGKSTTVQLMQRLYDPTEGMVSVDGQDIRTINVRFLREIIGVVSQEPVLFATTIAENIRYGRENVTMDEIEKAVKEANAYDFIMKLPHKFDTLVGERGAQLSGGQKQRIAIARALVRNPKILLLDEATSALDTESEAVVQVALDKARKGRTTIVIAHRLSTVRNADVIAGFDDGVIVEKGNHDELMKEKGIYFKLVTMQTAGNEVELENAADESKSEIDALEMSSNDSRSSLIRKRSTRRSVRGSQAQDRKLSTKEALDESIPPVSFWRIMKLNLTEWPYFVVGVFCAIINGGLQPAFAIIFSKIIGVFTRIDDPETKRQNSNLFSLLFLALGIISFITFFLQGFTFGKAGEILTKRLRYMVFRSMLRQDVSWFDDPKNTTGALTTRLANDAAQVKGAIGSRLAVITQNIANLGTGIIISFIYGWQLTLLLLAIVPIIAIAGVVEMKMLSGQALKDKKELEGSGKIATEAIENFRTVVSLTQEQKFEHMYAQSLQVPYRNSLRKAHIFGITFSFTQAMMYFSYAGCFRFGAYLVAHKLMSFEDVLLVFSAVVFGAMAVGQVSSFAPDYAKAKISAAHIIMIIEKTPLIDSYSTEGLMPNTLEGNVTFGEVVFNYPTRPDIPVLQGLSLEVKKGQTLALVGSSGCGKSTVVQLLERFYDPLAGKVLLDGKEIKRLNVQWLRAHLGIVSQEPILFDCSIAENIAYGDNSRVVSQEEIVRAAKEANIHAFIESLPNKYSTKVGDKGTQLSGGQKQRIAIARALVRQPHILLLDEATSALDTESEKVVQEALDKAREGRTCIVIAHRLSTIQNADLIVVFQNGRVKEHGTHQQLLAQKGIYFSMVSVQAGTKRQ

## Nc1ccc(S(=O)(=O)c2ccc(N)cc2)cc1
[1]
  inclusion score: 2

## CCCNC(C)C(=O)Nc1ccccc1C (stereo not given)
[1]
  inclusion score: 2
[2]
  period change: -0.13 h (inactive)
[3]
  inhibition: -1% (inactive)
[4]
  fluorescence ratio (interference): 1 (inactive)

## CC(C)[N+](C)(CCOC(=O)C1c2ccccc2Oc2ccccc21)C(C)C
[5]
  fluorescence slope change: 80.1% (active)
[1]
  inclusion score: 2
[2]
  period change: 0.06 h (inactive)
[3]
  inhibition: 0% (inactive)
[4]
  fluorescence ratio (interference): 1 (inactive)

## CC(CN1c2ccccc2Sc2ccccc21)N(C)C (stereo not given)
[2]
  period change: 0.14 h (inactive)
[3]
  inhibition: -2% (inactive)
[4]
  fluorescence ratio (interference): 1 (inactive)

## CC[N+](C)(C)c1cccc(O)c1
[5]
  fluorescence slope change: 82.5% (active)
[1]
  inclusion score: 2
[2]
  period change: 0.07 h (inactive)
[3]
  inhibition: -3% (inactive)
[4]
  fluorescence ratio (interference): 1 (inactive)

## CCN(CC)CCNC(=O)c1ccc(N)cc1
[1]
  inclusion score: 2
[2]
  period change: 0.185 h (inactive)
[3]
  inhibition: -2% (inactive)
[4]
  fluorescence ratio (interference): 1 (inactive)

## CN(C)CCOC(C)(c1ccccc1)c1ccccn1 (stereo not given)
[1]
  inclusion score: 2
[2]
  period change: 0.205 h (inactive)
[3]
  inhibition: -2% (inactive)
[4]
  fluorescence ratio (interference): 1.1 (inactive)
[6]
  z-score: -0.0183 (inactive)

## NS(=O)(=O)c1cc2c(cc1C(F)(F)F)NC(Cc1ccccc1)NS2(=O)=O (stereo not given)
[5]
  fluorescence slope change: 16.6% (inactive)
[1]
  inclusion score: 2

## NS(=O)(=O)c1cc2c(cc1C(F)(F)F)NCNS2(=O)=O
[1]
  inclusion score: 2

## OCCN1CCN(CCCN2c3ccccc3Sc3ccc(Cl)cc32)CC1
[5]
  fluorescence slope change: 181% (active)
[2]
  period change: -0.035 h (inactive)
[3]
  inhibition: -1% (inactive)
[4]
  fluorescence ratio (interference): 1 (inactive)

## CSc1ccc2c(c1)N(CCC1CCCCN1C)c1ccccc1S2 (stereo not given)
[2]
  period change: -0.225 h (inactive)
[3]
  inhibition: -3% (inactive)
[4]
  fluorescence ratio (interference): 0.9 (inactive)

## CC(N=C(NC#N)Nc1ccncc1)C(C)(C)C (stereo not given)
[5]
  fluorescence slope change: 190% (active)
[2]
  period change: 0.07 h (inactive)
[3]
  inhibition: -5% (inactive)
[4]
  fluorescence ratio (interference): 1 (inactive)
[6]
  z-score: -0.52 (inactive)

## CCN(CC)CCOC(=O)c1ccc(N)cc1
[1]
  inclusion score: 1.5
[2]
  period change: -0.065 h (inactive)
[3]
  inhibition: 0% (inactive)
[4]
  fluorescence ratio (interference): 1 (inactive)

## Cc1nc2ccccn2c(=O)c1CCN1CCC(C(=O)c2ccc(F)cc2)CC1
[2]
  period change: -0.415 h (inactive)
[3]
  inhibition: -3% (inactive)
[4]
  fluorescence ratio (interference): 1 (inactive)
[6]
  z-score: -1.94 (inactive)

## CN(C)CCCN1c2ccccc2Sc2ccc(Cl)cc21
[2]
  period change: -0.035 h (inactive)
[3]
  inhibition: -2% (inactive)
[4]
  fluorescence ratio (interference): 1 (inactive)

## CCCCNC(=O)NS(=O)(=O)c1ccc(C)cc1
[1]
  inclusion score: 2
[2]
  period change: 0 h (inactive)
[3]
  inhibition: -5% (inactive)
[4]
  fluorescence ratio (interference): 1 (inactive)

## CC(C)NCC(O)c1cc(O)cc(O)c1 (stereo not given)
[5]
  fluorescence slope change: 14.9% (inactive)
[1]
  inclusion score: 2
[2]
  period change: -0.17 h (inactive)
[3]
  inhibition: -4% (inactive)
[4]
  fluorescence ratio (interference): 0.9 (inactive)

## O=C(CCCN1CC=C(n2c(=O)[nH]c3ccccc32)CC1)c1ccc(F)cc1
[5]
  fluorescence slope change: 53.4% (active)
[6]
  z-score: 0.0538 (inactive)

## CN(C)CCC=C1c2ccccc2CCc2ccccc21
[2]
  period change: 0.175 h (inactive)
[3]
  inhibition: -5% (inactive)
[4]
  fluorescence ratio (interference): 0.9 (inactive)

## NC(=O)N1c2ccccc2C=Cc2ccccc21
[1]
  inclusion score: 2
[2]
  period change: 0.01 h (inactive)
[3]
  inhibition: -1% (inactive)
[4]
  fluorescence ratio (interference): 1 (inactive)

## CN(C)CCCN1c2ccccc2CCc2ccccc21
[2]
  period change: 0.07 h (inactive)
[3]
  inhibition: -7% (inactive)
[4]
  fluorescence ratio (interference): 1 (inactive)

## Cc1ccc(Cl)c(Nc2ccccc2C(=O)O)c1Cl
[5]
  fluorescence slope change: 27.6% (inactive)
[1]
  inclusion score: 2
[2]
  period change: 0.13 h (inactive)
[3]
  inhibition: 0% (inactive)
[4]
  fluorescence ratio (interference): 1 (inactive)

## Cc1ccc(S(=O)(=O)NC(=O)NN2CCCCCC2)cc1
[5]
  fluorescence slope change: 5.1% (inactive)
[1]
  inclusion score: 2
[2]
  period change: 0.08 h (inactive)
[3]
  inhibition: -1% (inactive)
[4]
  fluorescence ratio (interference): 1 (inactive)

## Nc1nc(N)c2nc(-c3ccccc3)c(N)nc2n1
[2]
  period change: 0.185 h (inactive)
[3]
  inhibition: -2% (inactive)
[4]
  fluorescence ratio (interference): 1 (inactive)

## CCCNC(=O)NS(=O)(=O)c1ccc(Cl)cc1
[5]
  fluorescence slope change: 6.6% (inactive)
[1]
  inclusion score: 2
[2]
  period change: 0.055 h (inactive)
[3]
  inhibition: -1% (inactive)
[4]
  fluorescence ratio (interference): 1 (inactive)

## C[C@H](CS)C(=O)N1CCC[C@H]1C(=O)O
[1]
  inclusion score: 2
[2]
  period change: 0.01 h (inactive)
[3]
  inhibition: 0% (inactive)
[4]
  fluorescence ratio (interference): 1 (inactive)

## OC(CCN1CCCCC1)(c1ccccc1)C1CCCCC1 (stereo not given)
[5]
  fluorescence slope change: 66% (active)
[2]
  period change: 0 h (inactive)
[3]
  inhibition: 0% (inactive)
[4]
  fluorescence ratio (interference): 1 (inactive)

## CCCCC1=NC2(CCCC2)C(=O)N1Cc1ccc(-c2ccccc2-c2nn[nH]n2)cc1
[6]
  z-score: 0.146 (inactive)

## CN(C)C(=O)Oc1ccc[n+](C)c1
[1]
  inclusion score: 2
[2]
  period change: 0.015 h (inactive)
[3]
  inhibition: -1% (inactive)
[4]
  fluorescence ratio (interference): 1 (inactive)

## c1ccc2c(c1)CCCC2C1=NCCN1 (stereo not given)
[5]
  fluorescence slope change: 13.8% (inactive)
[1]
  inclusion score: 2
[2]
  period change: -0.02 h (inactive)
[3]
  inhibition: -3% (inactive)
[4]
  fluorescence ratio (interference): 1 (inactive)

## O=C1NC(=O)C(c2ccccc2)(c2ccccc2)N1
[1]
  inclusion score: 2
[2]
  period change: 0.02 h (inactive)
[3]
  inhibition: 1% (inactive)
[4]
  fluorescence ratio (interference): 1 (inactive)

## CC(=O)CCCCn1c(=O)c2c(ncn2C)n(C)c1=O
[5]
  fluorescence slope change: 121% (active)
[1]
  inclusion score: 2
[2]
  period change: 0.02 h (inactive)
[3]
  inhibition: -4% (inactive)
[4]
  fluorescence ratio (interference): 1 (inactive)
[6]
  z-score: -0.728 (inactive)

## CCOC(=O)[C@H](CCc1ccccc1)N[C@@H](C)C(=O)N1Cc2ccccc2C[C@H]1C(=O)O
[1]
  inclusion score: 2.5

## Cc1cccc(Nc2ccncc2S(=O)(=O)NC(=O)NC(C)C)c1
[6]
  z-score: 0.676 (inactive)
[7]
  outcome: inactive
[8]
  outcome: inactive
[9]
  outcome: inactive
[10]
  outcome: inactive

## COc1cc([C@@H]2c3cc4c(cc3[C@H](O)[C@H]3COC(=O)[C@H]23)OCO4)cc(OC)c1OC
[11]
  AC50: 0.0417 µM (active)
[8]
  AC50: 0.0743 µM (active)
[9]
  outcome: inactive
[12]
  AC50: 0.0295 µM (active)
[13]
  AC50: 0.0468 µM (active)
[14]
  AC50: 0.0295 µM (active)
[15]
  IC50: 0.0525 µM (active)

## C[C@]12CCC(=O)C=C1CC[C@@H]1[C@@H]2[C@@H](O)C[C@@]2(C)[C@H]1CC[C@]2(O)C(=O)COC(=O)CCC(=O)O
[2]
  period change: -0.475 h (inactive)

## Cc1cccc(CN2CCN(C(c3ccccc3)c3ccc(Cl)cc3)CC2)c1 (stereo not given)
[11]
  AC50: 23.5 µM (active)
[9]
  AC50: 18.7 µM (active)
[12]
  AC50: 20.9 µM (active)
[10]
  AC50: 20.9 µM (active)
[14]
  AC50: 16.6 µM (active)
[15]
  IC50: 23.5 µM (active)
